# Measured values taken from PubChem BioAssay.
# Values without a mark were called inactive. For some assays here: Entries with a potency or affinity are not part of this list. Some of the results follow. The source made the active and inactive calls.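 The calls were made as follows, unless noted: active = compound raising the membrane signal above positive-control mean plus 3 SD in both repeats, and a primary screen hit; inactive = the rest.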
# Experiments:
# [1] = tested on: TRPC4 beta (transient receptor potential cation channel C4), mouse; assay: activators of mouse TRPC4 channel, confirmation, cell-based, Fluo4 calcium, HEK293 TRPC4beta/mu-opioid, duplicates, 10 µM (AID 2426;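 active = fluorescence ratio normalized to control raised more than 50% in primary screen plus both repeat runs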); conditions: Fluo4 calcium fluorescence, at 10 µM; active compounds read high
# [2] = tested on: transient receptor potential cation channel C4 beta (TRPC4), mouse; assay: activators of mouse TRPC4 channel, confirmation, cell-based, second round, Fluo4, HEK293 TRPC4beta/mu-opioid, 1 µM (AID 2461;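 active = primary screen active and over 50% activation in each of two duplicate runs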); conditions: Fluo4 calcium fluorescence, at 1 µM; active compounds read high
# [3] = tested on: TRPC4 (transient receptor potential cation channel C4 beta), mouse; assay: positive allosteric modulators of mouse TRPC4, confirmation, cell-based, second round, Fluo-4, HEK293 TRPC4beta/mu-opioid, 1 µM (AID 2554;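 active = primary screen hit whose fluorescence ratio, in both repeats, exceeds the weak agonist control mean by 3 SD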); conditions: DAMGO EC20, Fluo-4 calcium flux, at 1 µM; active compounds read high
# [4] = tested on: TRPC4 beta (transient receptor potential cation channel C4), mouse; assay: positive allosteric modulators of mouse TRPC4, confirmation, cell-based, Fluo-4, HEK293 TRPC4beta/mu-opioid (AID 2555;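 active = primary screen hit whose calcium fluorescence ratio, in both repeats, exceeds the weak agonist control mean by 3 SD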); conditions: DAMGO EC20, Fluo-4 calcium flux, at 10 µM; active compounds read high
# [5] = target: Short transient receptor potential channel 4 (Mus musculus) (UniProt Q9QUQ5); assay: inhibitors of mouse TRPC4 channel, confirmation, cell-based, Fluo4, HEK293 TRPC4beta/mu-opioid (AID 2636;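 active = calcium signal cut by more than 3 SD below the full-agonist control yet still positive, in both repeats and the earlier primary screen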); conditions: DAMGO, Fluo4 calcium flux, at 10 µM; active compounds read high
# Short transient receptor potential channel 4 (Mus musculus), sequence (Q9QUQ5 whole entry, looked up): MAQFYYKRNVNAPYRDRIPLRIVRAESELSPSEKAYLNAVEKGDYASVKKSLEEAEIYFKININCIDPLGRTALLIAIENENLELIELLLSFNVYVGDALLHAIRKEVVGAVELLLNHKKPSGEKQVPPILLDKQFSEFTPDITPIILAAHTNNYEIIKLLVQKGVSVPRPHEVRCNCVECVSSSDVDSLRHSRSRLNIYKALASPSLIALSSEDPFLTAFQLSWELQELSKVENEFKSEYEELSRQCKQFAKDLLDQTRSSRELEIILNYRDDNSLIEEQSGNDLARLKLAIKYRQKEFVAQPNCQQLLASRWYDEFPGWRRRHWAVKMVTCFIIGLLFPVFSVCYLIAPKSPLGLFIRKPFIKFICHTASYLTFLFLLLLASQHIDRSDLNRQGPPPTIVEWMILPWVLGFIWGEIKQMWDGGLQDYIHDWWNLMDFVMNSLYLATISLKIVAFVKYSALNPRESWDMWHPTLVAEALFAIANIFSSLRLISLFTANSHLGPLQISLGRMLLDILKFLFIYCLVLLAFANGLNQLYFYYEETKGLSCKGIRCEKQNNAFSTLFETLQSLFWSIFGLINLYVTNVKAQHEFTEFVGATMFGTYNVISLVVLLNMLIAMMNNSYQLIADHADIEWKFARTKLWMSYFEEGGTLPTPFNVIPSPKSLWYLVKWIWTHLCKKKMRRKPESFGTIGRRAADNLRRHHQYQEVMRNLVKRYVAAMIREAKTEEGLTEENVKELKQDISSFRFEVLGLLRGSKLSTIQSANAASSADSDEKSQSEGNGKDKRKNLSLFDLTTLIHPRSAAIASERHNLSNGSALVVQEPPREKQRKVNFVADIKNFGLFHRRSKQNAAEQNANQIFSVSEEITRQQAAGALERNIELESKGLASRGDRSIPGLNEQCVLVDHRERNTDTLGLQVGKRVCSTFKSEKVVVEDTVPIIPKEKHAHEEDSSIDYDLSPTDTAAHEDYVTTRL
# [6] = target: Short transient receptor potential channel 4 (Mus musculus) (UniProt Q9QUQ5); assay: inhibitors of mouse TRPC4 channel, confirmation, cell-based, second round, Fluo4, HEK293 TRPC4beta/mu-opioid, 1 µM (AID 2637;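 active = calcium signal ratio cut to more than 3 SD under the fully stimulated control mean yet still positive, in both repeats and the primary screen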); conditions: Fluo4 calcium flux, DAMGO, at 1 µM; active compounds read high
# [7] = target: Short transient receptor potential channel 4 (Mus musculus) (UniProt Q9QUQ5); assay: mouse TRPC4 channel activators, dose response, cell-based, HEK293 TRPC4/mu-opioid, Fluo-4 calcium (AID 434937;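 active = primary screen activator hit with a dose response curve and TRPC4 channel activation at any tested dose; inactive = no activation, no dose response, or not a primary hit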)
# [8] = target: Short transient receptor potential channel 4 (Mus musculus) (UniProt Q9QUQ5); assay: TRPC4 positive allosteric modulators, dose response, cell-based, HEK293 TRPC4/mu-opioid, Fluo-4 calcium, EC20 DAMGO (AID 434941;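 active = earlier screen potentiator hit that boosts the TRPC4 ion channel at some dose, with a dose response; inactive = no potentiation, no dose response, or not a prior hit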;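 also: calcium entry triggered by an EC20 dose of DAMGO at the co-expressed mu-opioid receptor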)
# [9] = target: Short transient receptor potential channel 4 (Mus musculus) (UniProt Q9QUQ5); assay: mouse TRPC4 channel inhibitors, dose response, cell-based, HEK293 TRPC4/mu-opioid, Fluo-4 calcium (AID 434942;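 active = primary screen inhibitor hit that blocks the TRPC4 channel at some tested dose, yielding a dose curve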)
# [10] = target: Short transient receptor potential channel 6 (Mus musculus) (UniProt Q61143); assay: inhibition of mouse TRPC6 channel, confirmation, selectivity assay for TRPC4 inhibitor project, cell-based, HEK293, membrane potential dye, duplicate (AID 434948;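 active = active in primary screen and both duplicates, each dropping signal beyond three positive-control SD with fluorescence still positive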); conditions: HEK293 TRPC6, membrane potential dye fluorescence, at 10 µM, stimulated with maximal-effect acetylcholine; active compounds read high
# Short transient receptor potential channel 6 (Mus musculus), sequence (Q61143 whole entry, looked up): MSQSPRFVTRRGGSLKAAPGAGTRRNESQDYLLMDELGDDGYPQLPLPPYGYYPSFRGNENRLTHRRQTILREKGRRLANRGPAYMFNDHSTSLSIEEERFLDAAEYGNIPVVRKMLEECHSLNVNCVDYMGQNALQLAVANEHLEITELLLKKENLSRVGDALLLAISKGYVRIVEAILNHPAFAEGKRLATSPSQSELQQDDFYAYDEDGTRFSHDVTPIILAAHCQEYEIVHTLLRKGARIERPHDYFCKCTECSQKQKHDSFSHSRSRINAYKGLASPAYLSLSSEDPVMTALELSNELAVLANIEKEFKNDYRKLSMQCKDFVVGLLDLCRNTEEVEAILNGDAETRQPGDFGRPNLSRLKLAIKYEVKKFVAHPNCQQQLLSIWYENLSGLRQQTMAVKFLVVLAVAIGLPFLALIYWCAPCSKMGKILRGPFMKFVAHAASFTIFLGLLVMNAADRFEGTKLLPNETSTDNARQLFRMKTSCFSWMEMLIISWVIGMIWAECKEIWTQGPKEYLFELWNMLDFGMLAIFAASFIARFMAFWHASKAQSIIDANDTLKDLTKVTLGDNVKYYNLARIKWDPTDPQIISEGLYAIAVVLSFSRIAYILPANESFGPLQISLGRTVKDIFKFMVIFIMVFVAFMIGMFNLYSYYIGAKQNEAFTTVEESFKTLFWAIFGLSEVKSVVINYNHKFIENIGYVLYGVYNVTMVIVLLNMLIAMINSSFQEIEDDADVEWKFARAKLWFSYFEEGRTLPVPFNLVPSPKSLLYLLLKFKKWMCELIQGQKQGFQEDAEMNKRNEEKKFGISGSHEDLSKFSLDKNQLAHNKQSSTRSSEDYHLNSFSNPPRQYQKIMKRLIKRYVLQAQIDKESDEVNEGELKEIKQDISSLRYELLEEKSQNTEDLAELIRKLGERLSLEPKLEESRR
# [11] = target: Short transient receptor potential channel 6 (Mus musculus) (UniProt Q61143); assay: activation of mouse TRPC6 channel, confirmation, selectivity assay for TRPC4 activator project, cell-based, HEK293, membrane potential dye, duplicate (AID 434950;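 active = membrane potential signal rise above negative control mean plus 3 SD in both duplicates, also active in the earlier TRPC4 screen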); conditions: HEK293 TRPC6, membrane potential fluorescence, at 10 µM; active compounds read high
# [12] = target: Short transient receptor potential channel 6 (Mus musculus) (UniProt Q61143); assay: TRPC6 potentiation by TRPC4 potentiator hits, confirmation, selectivity assay for TRPC4 potentiator project, HEK293 cells, membrane potential dye, duplicate (AID 434952); conditions: HEK293 TRPC6, membrane potential dye fluorescence, at 10 µM, maximal acetylcholine added after compound; active compounds read high
# [13] = target: Short transient receptor potential channel 4 (Mus musculus) (UniProt Q9QUQ5); assay: calcium flux activators in TRPC4/5HT1a cells, counter-screen for TRPC4 activator project, cell-based, second counter screen, HEK293 TRPC4/5HT1a, Fluo-4 (AID 434977;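 active = calcium signal rise above buffer-control mean plus 5 SD in both duplicates, and also a hit in the primary screen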); conditions: Fluo-4 calcium flux, at 10 µM; active compounds read high
# [14] = calcium flux inhibitors in TRPC4/5HT1a cells, confirmation, counter-screen for TRPC4 inhibitor project, cell-based, second counter screen, HEK293 TRPC4/5HT1a, Fluo-4 (AID 434978;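 active = primary screen active whose calcium signal fell more than 3 SD beyond the full-serotonin control mean in both duplicate plates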;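 also: serotonin given first at submaximal then at maximal dose after compound preincubation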); conditions: Fluo-4 calcium flux, at 10 µM, serotonin added to trigger calcium flux; active compounds read high
# [15] = tested on: TRPC4 (mouse), co-expressed with 5HT1a in HEK293; assay: calcium flux potentiators in TRPC4/5HT1a cells, confirmation, counter-screen for TRPC4 potentiator project, cell-based, second counter screen, HEK293 TRPC4/5HT1a, Fluo-4 (AID 434979;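 active = signal rise over 3 SD above mean of control wells given weak agonist, in both repeats and first screen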); conditions: Fluo-4 calcium flux, at 10 µM, serotonin added at its EC20 dose; active compounds read high
# [16] = calcium flux activation in mu-opioid HEK293 cells, confirmation, counter-screen for TRPC4 activator project, cell-based, HEK293 mu-opioid receptor line (AID 449723;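 active = hit in primary screen, with calcium signal over 5 SD above buffer well mean in both duplicates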;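 also: counter screen cells carry the mu-opioid receptor alone and lack TRPC4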); conditions: Fluo-4 calcium fluorescence, at 10 µM; active compounds read high
# [17] = calcium flux enhancement in mu-opioid HEK293 cells, confirmation, counter-screen for TRPC4 allosteric potentiator project, cell-based, HEK293 mu-opioid receptor line (AID 449724;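 active = calcium signal rise more than 3 SD above the low-dose agonist control mean, in both duplicate plates and the primary screen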); conditions: Fluo-4 calcium flux, at 10 µM, compound added before EC20 DAMGO stimulus; active compounds read high
# [18] = nonspecific thallium flux increase in parental CHO-K1, confirmation, counter-screen for KCNQ2 potentiator project, cell-based, FluxOR thallium flux, duplicate (AID 2282;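 active = signal rise of at least 3 SD above the untreated control mean, in both duplicate wells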;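 also: counter screen of KCNQ2 potentiator hits so any rise reflects channel-independent effects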); conditions: parental CHO-K1 cells, FluxOR thallium flux fluorescence; at 10 µM; active compounds read high; zero = vehicle mean+3SD, 100% = vehicle-minus-blank window
# [19] = target: Potassium voltage-gated channel subfamily KQT member 1 (Homo sapiens) (UniProt P51787); assay: human KCNQ1 channel potentiation off-target, confirmation, selectivity assay for KCNQ2 potentiator project, cell-based, CHO, FluxOR thallium flux (AID 2283;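 active = fluorescence ratio rise of at least 3 SD of vehicle wells above their mean, in both replicate wells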;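 also: 0% = vehicle mean plus 3 SD and 100% = vehicle minus unstimulated blank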); conditions: CHO KCNQ1 stable, FluxOR thallium flux fluorescence; at 10 µM; active compounds read high; beyond 3SD, as % of vehicle-control signal
# Potassium voltage-gated channel subfamily KQT member 1 (Homo sapiens), sequence (P51787 whole entry, looked up): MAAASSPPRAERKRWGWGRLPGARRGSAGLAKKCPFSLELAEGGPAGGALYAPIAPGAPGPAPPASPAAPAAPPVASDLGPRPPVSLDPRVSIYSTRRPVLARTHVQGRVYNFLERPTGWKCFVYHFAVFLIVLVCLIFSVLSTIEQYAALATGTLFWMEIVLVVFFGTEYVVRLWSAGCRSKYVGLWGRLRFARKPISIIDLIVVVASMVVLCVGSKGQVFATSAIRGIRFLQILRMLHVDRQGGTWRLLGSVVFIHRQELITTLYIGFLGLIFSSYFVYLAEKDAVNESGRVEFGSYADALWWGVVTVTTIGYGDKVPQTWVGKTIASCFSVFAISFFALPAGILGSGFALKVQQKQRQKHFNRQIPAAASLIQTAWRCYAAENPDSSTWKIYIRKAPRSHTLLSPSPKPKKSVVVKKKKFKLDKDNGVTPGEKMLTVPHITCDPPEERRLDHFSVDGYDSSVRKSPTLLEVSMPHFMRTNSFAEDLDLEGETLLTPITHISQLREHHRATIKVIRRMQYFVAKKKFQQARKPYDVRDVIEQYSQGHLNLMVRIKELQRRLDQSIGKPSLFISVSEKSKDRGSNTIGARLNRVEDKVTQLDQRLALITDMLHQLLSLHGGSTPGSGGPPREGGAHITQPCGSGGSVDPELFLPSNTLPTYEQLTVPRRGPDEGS
# [20] = target: Potassium voltage-gated channel subfamily KQT member 2 (Rattus norvegicus) (UniProt O88943); assay: rat KCNQ2 channel potentiators, confirmation, cell-based, CHO, FluxOR thallium flux, duplicate (AID 2287;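 active = fluorescence ratio rising 3 SD or more over the vehicle control mean in both replicates, plus primary screen hit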;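 also: peak minus minimum thallium fluorescence divided by baseline after K/Tl stimulus; 0% = vehicle mean plus 3 SD and 100% = vehicle minus unstimulated blank difference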); conditions: CHO-KCNQ2 cells, FluxOR thallium flux fluorescence; at 10 µM; active compounds read high
# Potassium voltage-gated channel subfamily KQT member 2 (Rattus norvegicus), sequence (O88943 whole entry, looked up): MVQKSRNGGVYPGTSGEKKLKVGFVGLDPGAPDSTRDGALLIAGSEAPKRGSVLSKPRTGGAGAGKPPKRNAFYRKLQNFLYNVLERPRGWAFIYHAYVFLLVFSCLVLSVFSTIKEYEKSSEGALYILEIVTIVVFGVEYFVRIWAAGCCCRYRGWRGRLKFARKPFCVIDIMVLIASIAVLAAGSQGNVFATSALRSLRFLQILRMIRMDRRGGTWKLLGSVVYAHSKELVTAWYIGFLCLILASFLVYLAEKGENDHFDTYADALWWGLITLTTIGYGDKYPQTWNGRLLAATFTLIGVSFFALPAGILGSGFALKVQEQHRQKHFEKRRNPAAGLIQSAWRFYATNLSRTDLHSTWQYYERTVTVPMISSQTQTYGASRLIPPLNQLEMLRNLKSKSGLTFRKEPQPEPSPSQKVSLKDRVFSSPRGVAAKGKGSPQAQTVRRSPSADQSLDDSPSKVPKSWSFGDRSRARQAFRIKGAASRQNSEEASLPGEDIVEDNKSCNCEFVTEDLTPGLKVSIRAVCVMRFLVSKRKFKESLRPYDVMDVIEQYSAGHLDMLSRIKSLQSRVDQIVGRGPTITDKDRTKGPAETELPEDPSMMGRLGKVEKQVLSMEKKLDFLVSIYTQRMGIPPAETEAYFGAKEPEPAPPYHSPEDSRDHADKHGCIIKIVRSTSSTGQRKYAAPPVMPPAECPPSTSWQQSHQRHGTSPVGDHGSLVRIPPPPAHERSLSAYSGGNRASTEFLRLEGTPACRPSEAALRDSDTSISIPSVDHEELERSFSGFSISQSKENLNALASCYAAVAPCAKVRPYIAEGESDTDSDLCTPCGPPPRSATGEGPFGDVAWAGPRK
compound,measurement,setting,value
NC(=O)c1ccc(N2CCN(c3ncc(C(F)(F)F)cc3Cl)CC2)cc1,outcome,[1],inactive
same,outcome,[2],inactive
same,outcome,[3],inactive
same,outcome,[4],inactive
same,outcome,[5],inactive
same,outcome,[6],inactive
same,outcome,[7],inactive
same,outcome,[8],inactive
same,outcome,[9],inactive
same,outcome,[10],inactive
same,outcome,[11],inactive
same,outcome,[12],inactive
same,outcome,[13],inactive
same,outcome,[14],inactive
same,potentiation,[15],11.9% (active)
same,outcome,[16],inactive
same,outcome,[17],inactive
CC(C)(C)C1CCC(C(=O)NCC(c2cccs2)N2CCOCC2)CC1 (stereo not given),activity increase over 3SD of controls,[18],-27.5%
same,activation over 3SD threshold,[19],-18.7%
same,"potentiation, less the hit threshold",[20],13.3% (active)
Cc1cc(OCC(=O)NNC(=S)NC(=O)c2cccs2)ccc1Cl,outcome,[1],inactive
same,outcome,[2],inactive
same,outcome,[3],inactive
same,outcome,[4],inactive
same,outcome,[5],inactive
same,outcome,[6],inactive
same,outcome,[7],inactive
same,outcome,[8],inactive
same,outcome,[9],inactive
same,outcome,[10],inactive
same,outcome,[11],inactive
same,outcome,[12],inactive
same,outcome,[13],inactive
same,outcome,[14],inactive
same,outcome,[15],inactive
same,outcome,[16],inactive
same,outcome,[17],inactive
COc1ccc(NC(=O)CCCC2CCCCC2)c(OC)c1,activity increase over 3SD of controls,[18],-19.3%
same,activation over 3SD threshold,[19],-6.1%
same,"potentiation, less the hit threshold",[20],80% (active)
Cc1ccc(-n2c(SCc3cc(=O)n4ccsc4n3)nnc2-c2cccnc2)c(C)c1,outcome,[1],inactive
same,outcome,[2],inactive
same,outcome,[3],inactive
same,outcome,[4],inactive
same,outcome,[5],inactive
same,outcome,[6],inactive
same,outcome,[7],inactive
same,outcome,[8],inactive
same,outcome,[9],inactive
same,outcome,[10],inactive
same,outcome,[11],inactive
same,outcome,[12],inactive
same,outcome,[13],inactive
same,outcome,[14],inactive
same,outcome,[15],inactive
same,outcome,[16],inactive
same,outcome,[17],inactive
COc1cc(/C=C2\C(=O)ON=C2c2ccccc2)cc(Cl)c1O,outcome,[1],inactive
same,outcome,[2],inactive
same,outcome,[3],inactive
same,outcome,[4],inactive
same,inhibition,[5],76% (active)
same,outcome,[6],inactive
same,outcome,[7],inactive
same,outcome,[8],inactive
same,outcome,[9],inactive
same,outcome,[10],inactive
same,outcome,[11],inactive
same,outcome,[12],inactive
same,outcome,[13],inactive
same,outcome,[14],inactive
same,outcome,[15],inactive
same,outcome,[16],inactive
same,outcome,[17],inactive
CCN1CCN(c2ccc(NC(=O)CCc3c(C)nc4c(-c5ccc(F)cc5)c(C)nn4c3C)cc2)CC1,outcome,[1],inactive
same,outcome,[2],inactive
same,outcome,[3],inactive
same,outcome,[4],inactive
same,outcome,[5],inactive
same,outcome,[6],inactive
same,outcome,[7],inactive
same,outcome,[8],inactive
same,outcome,[9],inactive
same,outcome,[10],inactive
same,outcome,[11],inactive
same,outcome,[12],inactive
same,outcome,[13],inactive
same,outcome,[14],inactive
same,outcome,[15],inactive
same,outcome,[16],inactive
same,outcome,[17],inactive
COc1ccc(-c2cc(C(F)(F)F)nc(N3CCN(C)CC3)n2)cc1,outcome,[1],inactive
same,outcome,[2],inactive
same,outcome,[3],inactive
same,outcome,[4],inactive
same,outcome,[5],inactive
same,outcome,[6],inactive
same,outcome,[7],inactive
same,outcome,[8],inactive
same,outcome,[9],inactive
same,outcome,[10],inactive
same,outcome,[11],inactive
same,outcome,[12],inactive
same,outcome,[13],inactive
same,outcome,[14],inactive
same,potentiation,[15],14.5% (active)
same,outcome,[16],inactive
same,outcome,[17],inactive
Cc1ccc(S(=O)(=O)c2c(C(=O)c3ccccc3)cnc3cc4c(cc23)OCCO4)cc1,outcome,[1],inactive
same,outcome,[2],inactive
same,outcome,[3],inactive
same,outcome,[4],inactive
same,outcome,[5],inactive
same,outcome,[6],inactive
same,outcome,[7],inactive
same,outcome,[8],inactive
same,outcome,[9],inactive
same,outcome,[10],inactive
same,outcome,[11],inactive
same,outcome,[12],inactive
same,outcome,[13],inactive
same,outcome,[14],inactive
same,potentiation,[15],14.5% (active)
same,outcome,[16],inactive
same,outcome,[17],inactive
